# Bioassay records (PubChem BioAssay)
# Not all results are given here.
# FLuc inh – Firefly luciferase inhibition profiling of diverse chemical library using quantitative high-throughput screening; purified P. pyralis luciferase, luminescence, biochemical; Potency, µM (series often up to 115 µM), actives largely listed as inhibitors; hit rate 2.5% among 76,000; AID 1347043, 2019; also: potency is read from the fitted curve at half-maximal effect; % is scaled to controls: 0 for no effect and ±100 for the full control effect; nearly all actives have a fitted effect of over 65% in size
#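 Purified P. pyralis luciferase (10nM final) in 50mM Tris acetate pH 7.5, 10mM Mg acetate, 0.01% Tween-20, 0.05% BSA with 10uM D-luciferin and 10uM ATP. Compounds titrated qHTS. Luminescence imaged on CCD.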
# 3T3 cytotox – Cytotoxic Profiling in NIH 3T3 Cell Line of Diverse Libraries Using Quantitative High-Throughput Screening; hit rate 4.3% among 94,000; NIH 3T3 viability, CellTiter-Glo ATP luminescence, 48-72 h; Potency, µM (series often up to 96.7 µM), inactives show at the top dose activity change, negative = cytotoxicity, hits mostly inhibitors; also: potency is read from the fitted curve at half-maximal effect; % is scaled to controls: 0 for no effect and ±100 for the full control effect; nearly all actives have a fitted effect of over 55% in size
#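 Cells were seeded at 400 per well, treated with pin-transferred compound, and kept 48 or 72 hr at 37 °C before CellTiter-Glo addition and luminescence imaging of cellular ATP.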
# HEK293 tox – Cytotoxic Profiling in HEK 293 Cell Line of Diverse Libraries Using Quantitative High-Throughput Screening. HEK 293 viability, ATP luminescence (CellTiter-Glo), 48-72 h. Potency, µM (doses to about 115 µM), for inactives: at the top dose activity change, negative = cytotoxicity, most hits filed as inhibitors. hit rate 6.6% among 94,000; also: potency is read from the fitted curve at half-maximal effect; % is scaled to controls: 0 for no effect and ±100 for the full control effect; nearly all actives have a fitted effect of over 60% in size
#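 HEK 293 cells seeded at 250 cells/well were exposed to compound for 48 or 72 hr at 37 degree Celsius. Viability taken as ATP content by CellTiter-Glo luminescence.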
# GPT2 inh – Primary qHTS assay for inhibitors of Glutamate pyruvate transaminase 2 (GPT2) | Alanine aminotransferase 2 (Homo sapiens), Q8TD30 | Recombinant GPT2, coupled pyruvate oxidase/HRP Amplex Red fluorescence | Potency, µM (titrated, usually from 57.7 µM), for the others: at the top dose activity change, negative = inhibition, usual class: inhibitors | hit rate 0.25% among 100,000; also: potency is read from the fitted curve at half-maximal effect; % is scaled to controls: 0 for no effect and ±100 for the full control effect; nearly all actives have a fitted effect of over 60% in size
# Target sequence (Q8TD30 whole entry, looked up): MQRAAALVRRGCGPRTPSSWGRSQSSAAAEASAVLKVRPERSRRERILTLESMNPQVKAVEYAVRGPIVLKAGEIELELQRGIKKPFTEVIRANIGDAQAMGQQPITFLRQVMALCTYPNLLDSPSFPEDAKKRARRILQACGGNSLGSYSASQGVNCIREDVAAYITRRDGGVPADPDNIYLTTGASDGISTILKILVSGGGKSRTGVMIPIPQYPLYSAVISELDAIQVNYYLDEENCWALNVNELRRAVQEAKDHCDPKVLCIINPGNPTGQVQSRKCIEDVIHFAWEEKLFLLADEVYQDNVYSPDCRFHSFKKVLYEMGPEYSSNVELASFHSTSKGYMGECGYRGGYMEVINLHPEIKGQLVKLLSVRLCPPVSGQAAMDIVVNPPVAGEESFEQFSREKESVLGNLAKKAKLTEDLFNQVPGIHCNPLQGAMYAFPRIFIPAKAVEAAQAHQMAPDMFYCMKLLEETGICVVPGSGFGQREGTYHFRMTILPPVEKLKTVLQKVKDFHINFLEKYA
#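 Fluorescence of coupled pyruvate oxidase/HRP/Amplex Red system (50uM Amplex, 30 min, dark) reports pyruvate formed by GPT2. Enzyme reaction: 10ng/uL GPT2, 2mM L-alanine, 250uM a-KG, 30 min room temperature, pH 7.5; 50uM AOA control.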
# hNpr1 antagonist – Natriuretic polypeptide receptor (hNpr1) antagonism - Primary qHTS. Atrial natriuretic peptide receptor 1 (Homo sapiens), P16066. HEK293 hNpr1 GloSensor cGMP, ANP-stimulated luminescence. Potency, µM (series often up to 46.3 µM), without a hit: top-dose activity change, negative = inhibition, hits mostly inhibitors. hit rate 1.6% among 76,000. AID 1347048, 2019; calls by dose curve; also: potency is read from the fitted curve at half-maximal effect; % is scaled to controls: 0 for no effect and ±100 for the full control effect; nearly all actives have a fitted effect of over 60% in size
#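 HEK293 cells stably expressing human Npr1 and cGMP GloSensor pGS-40F, loaded 2 h with 2% GloSensor reagent, given compound 30 min at room temperature. Luminescence read before and 20 min after 0.1 nM hNppA.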
# Npr1 antag conf – Natriuretic polypeptide receptor (hNpr1) antagonism - Confirmation; shares compounds with hNpr1 antagonist; HEK293 hNpr1 cGMP GloSensor luminescence, ANP-stimulated; Potency, µM (series often up to 57.6 µM), for inactives: at the highest dose activity change, negative = inhibition, usual class: inhibitors; hit rate 76% among 1,400; calls by dose curve; also: potency is read from the fitted curve at half-maximal effect; nearly all actives have a fitted effect of over 70% in size
# Npr2 selectivity – Natriuretic polypeptide receptor (hNpr2) antagonism - Subtype selectivity assay; AID 1347046, 2019; Potency, µM (series often up to 57.6 µM), for inactives: top-dose activity change, negative = inhibition, usual class: inhibitors; shares compounds with hNpr1 antagonist; hit rate 67% among 1,400; HEK293 hNpr2 GloSensor cGMP luminescence, CNP-stimulated; calls by dose curve; also: potency is read from the fitted curve at half-maximal effect; nearly all actives have a fitted effect of over 70% in size
# FLuc counter – Natriuretic polypeptide receptor (hNpr1) antagonism - Confirmation firefly luciferase (FLuc) inhibition counterscreen; shares compounds with hNpr1 antagonist; purified FLuc enzyme, luminescence, Km substrate; Potency, µM (doses to about 57.6 µM), without a hit: at the top dose activity change, negative = inhibition, usual class: inhibitors; hit rate 0.7% among 1,400; also: potency is read from the fitted curve at half-maximal effect; 0% is about no effect
# GloSensor cGMP – Natriuretic polypeptide receptor (hNpr1) antagonism - Counterscreen GloSensor control cell line; shares compounds with hNpr1 antagonist; HEK293 GloSensor cGMP, SNP-stimulated, luminescence; Potency, µM (doses to about 57.6 µM), inactives show at the highest dose activity change, negative = inhibition, hits mostly inhibitors; hit rate 69% among 1,400; calls by dose curve; also: potency is read from the fitted curve at half-maximal effect; % is scaled to controls: 0 for no effect and ±100 for the full control effect; nearly all actives have a fitted effect of over 70% in size
# GPT2 inh cnf – Confirmatory qHTS assay for inhibitors of Glutamate pyruvate transaminase 2 (GPT2); hit rate 90% among 95; AID 1671187, 2021; GPT2 enzyme, coupled Amplex Red pyruvate fluorescence; shares compounds with GPT2 inh; Potency, µM, actives largely listed as inhibitors
# * marks the source's active call; other numbers are inactive results; i = inactive; ? = inconclusive; nt = not tested or not shown; [ ] = another dose, or the depositor's remark. Unless noted, calls follow the shape of the dose curve; as a rule, active = well fitted curve in the direction sought with a large enough effect; inconclusive = small, poorly fitted or top-dose-only effect, or another doubt; inactive = no such curve, though single readings can be large; an effect the other way counts as inactive or inconclusive.
SMILES,FLuc inh,3T3 cytotox,HEK293 tox,GPT2 inh,hNpr1 antagonist,Npr1 antag conf,Npr2 selectivity,FLuc counter,GloSensor cGMP,others
O=C(O)C1=NOC2CN(Cc3ccccn3)CC12 (centres undefined),nt,i,i,-8.8%[88.5 µM],nt,nt,nt,nt,nt,
CC(=O)OC1CC(O)C2(C)C(CC(OC(C)=O)C3(C)C2CCC2(C)C(c4ccoc4)C(=O)C4OC423)C1(C)C (centres undefined),nt,nt,nt,i,nt,nt,nt,nt,nt,
CCc1cnc(N2CCC3(CC2)C(=O)Nc2cc(OCc4ccccc4)c(OC)cc23)nc1,i,?,?,?,-0.9%,nt,nt,nt,nt,
CN1Cc2ccccc2-n2ccnc2C12CCN(C(=O)C1(c3ccccc3)CC1)CC2,i,-5.2%,?,-3.0%,?,?,?,-0.8%,14.2%,
COc1ccc(-c2cc([C@H]3CN4CC[C@H]3C[C@@H]4COC(=O)NC3CCCCC3)nc(C)n2)cc1,i,-21.0%,-19.7%,-7.4%,5.5%,nt,nt,nt,nt,
OC[C@H]1C[C@@H](NC2CCOCC2)[C@H](O)[C@@H]1O,i,-8.3%[174 µM],-6.2%[230 µM],i,1.2%[70.6 µM],nt,nt,nt,nt,
Oc1ccc2[nH]cc(CCCCN3CC=C(c4ccccc4)CC3)c2c1,nt,nt,nt,3.55µM*,nt,nt,nt,nt,nt,GPT2 inh cnf=7.69*
COc1ccc(CC(=O)N2CCC3(CC2)c2nccn2-c2ccccc2CN3C)cc1,i,?,-7.0%,-7.0%,?,?,?,1.4%,-0.5%,
